Assay results reported in the supplement of paper PMC12340641.
Where a name gives a salt, the structure may show the parent alone.

Legend:
[1] = target: IKZF1 (dCK*-IKZF1 fusion in HEK293FT) (UniProt Q13422); assay: inhibition of IKZF1 HTRF signal (DMSO = 0%, pomalidomide 10 uM = 100%); higher = lower IKZF1 protein level; details: compound concentration: 5 uM, overnight (~20 h)
Method in brief: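 After overnight treatment at 37 °C with 5 μM compound in single wells, HEK293FT cells (2000/well, 384-well) stably expressing an IKZF1 fusion were lysed for 30 min at room temperature. A commercial HTRF total-IKZF1 antibody kit was incubated with the lysate overnight, and the time-resolved FRET ratio at 665/620 nm was corrected for background. Data are given as percent inhibition of IKZF1 signal relative, on each plate, to vehicle and a reference degrader, set at 0% and 100% respectively.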

HEK293FT dCK*-only = assay: relative growth in counter assay (no AraC = 100%, AraC + DMSO = 0%); higher = more growth rescue independent of IKZF1; details: compound concentration: 5 uM; AraC concentration: 0.3 uM; overnight pretreatment + 4 days AraC
Method in brief: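 Counter assay in HEK293FT cells expressing dCK* alone (300/well, 384-well). Cells received 5 μM compound 2 h after seeding, then after overnight at 37 °C a nucleoside suicide substrate at 0.3 μM plus medium for 4 days. On day 5, Hoechst 33342-stained nuclei were counted by imaging. Relative growth was normalised per plate to wells without suicide substrate (100%) and substrate plus vehicle (0%).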

HEK293FT dCK*-IKZF1 = assay: relative growth recovery (pomalidomide 10 uM = 100%, DMSO = 0%); higher = more growth rescue (IKZF1 fusion degradation); details: compound concentration: 5 uM; AraC concentration: 0.3 uM; overnight pretreatment + 4 days AraC
Method in brief: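 Means of duplicates from different days are given for growth recovery, normalised per plate against a reference degrader and vehicle. The reference degrader set the 100% level and vehicle the 0% level. HEK293FT cells stably expressing a deoxycytidine kinase–IKZF1 fusion (300/well, 384-well) received 5 μM compound 2 h after seeding and, after overnight at 37 °C, 0.3 μM of a nucleoside suicide substrate plus medium for 4 days. Nuclei stained with Hoechst 33342 were then counted by whole-well imaging on day 5.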

Chain of IKZF1 (dCK*-IKZF1 fusion in HEK293FT) (Q13422 whole entry, looked up, the tested form may be a part): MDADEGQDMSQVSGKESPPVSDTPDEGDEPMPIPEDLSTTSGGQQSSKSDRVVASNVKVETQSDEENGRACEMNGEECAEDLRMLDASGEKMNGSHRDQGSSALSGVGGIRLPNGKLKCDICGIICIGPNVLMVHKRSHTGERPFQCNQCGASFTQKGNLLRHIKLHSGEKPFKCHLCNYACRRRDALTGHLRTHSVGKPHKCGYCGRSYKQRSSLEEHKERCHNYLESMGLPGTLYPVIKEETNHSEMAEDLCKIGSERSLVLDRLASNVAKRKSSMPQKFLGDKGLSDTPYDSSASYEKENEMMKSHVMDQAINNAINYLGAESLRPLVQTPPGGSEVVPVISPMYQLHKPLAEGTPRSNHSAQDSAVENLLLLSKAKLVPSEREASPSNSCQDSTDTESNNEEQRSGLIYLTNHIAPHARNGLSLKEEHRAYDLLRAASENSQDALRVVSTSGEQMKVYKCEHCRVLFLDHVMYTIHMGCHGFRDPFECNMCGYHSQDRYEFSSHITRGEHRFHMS

SMILES	inhibition of IKZF1 HTRF signal [1]	relative growth in counter assay (HEK293FT dCK*-only)	relative growth recovery (HEK293FT dCK*-IKZF1)
CO[C@H]1CC(O[C@@H]2/C(C)=C/C[C@@H]3C[C@@H](C[C@]4(CC[C@H](C)[C@@H](C5CCCCC5)O4)O3)OC(=O)[C@@H]3C=C(C)/C(=N/O)[C@H]4OC/C(=C\C=C\[C@@H]2C)[C@]43O)O[C@@H](C)C1O (stereo not given in full)	-24.5%	10.4%	-2.14%
COc1ccc(CN2C(=O)C(=O)c3cc(OC(F)(F)F)ccc32)cc1	-14.2%	-33.6%	-11.5%
COc1cc(NC(=O)c2ccc(-c3ccc(Cl)cc3)o2)cc(OC)c1	-48.3%	14.9%	7.22%
NC(=O)N1c2ccccc2CC(=O)c2ccccc21	17.9%	5.74%	-1.02%
Clc1ccccc1C(c1ccccc1)(c1ccccc1)n1ccnc1 [Clotrimazole]	-53.5%	11.9%	1.77%
COc1cc(NS(C)(=O)=O)ccc1Nc1c2ccccc2nc2ccccc12	-14.1%	-35.1%	-13.2%
Nc1nnc(-c2cccc(Cl)c2Cl)c(N)n1	-57.4%	0.9%	-1.71%
CCOC(=O)C1=C[C@]2(CC)CCCN3CCc4c(n1c1ccccc41)[C@@H]32	-26.3%	-0.08%	3.4%
CCN(CC)CCCC(C)Nc1ccnc2cc(Cl)ccc12 (stereo not given) [Chloroquine Diphosphate]	-13.4%	1.31%	0.365%
CN1CCC[C@@H]1CCO[C@](C)(c1ccccc1)c1ccc(Cl)cc1	-21.3%	6.03%	-3.56%
Nc1ccc(/N=N/c2ccccc2)c(N)n1	-28.9%	-3.22%	-1.03%
CCC(=O)O[C@@H]1CC(=O)O[C@H](C)C/C=C/C=C/[C@H](OC(C)=O)[C@H](C)C[C@H](CC=O)[C@H](O[C@@H]2O[C@H](C)[C@@H](O[C@H]3C[C@@](C)(OC(C)=O)[C@@H](OC(=O)CC)[C@H](C)O3)[C@H](N(C)C)[C@H]2O)[C@H]1OC [Midecamycin Acetate]	-24.1%	2.69%	0.995%
O=C1OCCN1/N=C/c1ccc([N+](=O)[O-])o1	-32.5%	-3.23%	-3.37%
CC1(C)CCC2=C(O1)c1ccccc1C(=O)C2=O	-30%	-24.5%	-10.9%
CN(C)CCC=C1c2ccccc2CCc2ccccc21	8.98%	-1.73%	0.57%
[2H]C([2H])([2H])C(O)(CCO[C@@H](C)[C@H]1CC[C@H]2/C(=C/C=C3/C[C@@H](O)C[C@H](O)C3=C)CCC[C@]12C)C([2H])([2H])[2H] [maxacalcitol]	-24.6%	9.68%	7.53%
C1CCC(C(CC2CCCCN2)C2CCCCC2)CC1 (stereo not given)	11.6%	-1.13%	-2.33%
CCCS(=O)c1ccc2nc(NC(=O)OC)[nH]c2c1 (stereo not given) [Albendazole Oxide (Ricobendazole)]	24.3%	-7.11%	-2.83%
O=C1c2c(O)ccc(O)c2C(=O)c2c(NCCNCCO)ccc(NCCNCCO)c21	5.77%	-35.5%	-13.7%
CC(C)CCN1c2nc(Nc3cc(F)c(O)c(F)c3)ncc2N(C)C(=O)C1C (stereo not given)	-50.7%	-32.3%	-11.3%
O=C1CN(/N=C/c2ccc(-c3ccc([N+](=O)[O-])cc3)o2)C(=O)N1 [dantrolene]	27.9%	-3.99%	4.57%
Cc1ncsc1-c1ccc(CNC(=O)[C@@H]2C[C@@H](O)CN2C(=O)[C@@H](NC(=O)COCCCCOc2ccc(-c3ccc(N4C(=S)N(c5ccc(C#N)c(C(F)(F)F)c5)C(=O)C4(C)C)cc3)cc2)C(C)(C)C)cc1	21.2%	72.3%	55.3%
CCSc1ccc2c(c1)N(CCCN1CCN(C)CC1)c1ccccc1S2 [thiethylperazine]	24.1%	-4.22%	1.55%
O=C1c2c(O)cccc2Cc2cccc(O)c21	14%	-0.62%	-0.185%
CSCC1CN(/N=C/c2ccc([N+](=O)[O-])o2)C(=O)O1 (stereo not given) [Nifuratel]	-39.4%	-3.74%	-1.79%
COC1=C(OC)C(=O)C(CCCCCCCCCCO)=C(C)C1=O	41.8%	-5.9%	-2.21%
Cc1cc(C)c(C2=NOC3C4CCC(C4)C23)c(C)c1 (stereo not given)	-34%	1.92%	-0.34%
NC(=O)N/N=C/c1ccc(Oc2ccc(F)cc2)cc1	-35%	2.45%	-1.07%
OC(c1cc(C(F)(F)F)nc2c(C(F)(F)F)cccc12)C1CCCCN1 (stereo not given) [Mefloquine HCl]	-25.2%	-1.31%	-6.05%
C=C1C(=O)O[C@@H]2C[C@@]3(C)CCC[C@H](C)C3=C[C@H]12 [alantolactone]	-31.2%	-28%	-7.37%
